Laboratory results published in PubChem BioAssay (NCATS).
Records with an inconclusive call do not appear. Entries that show only a call come without a potency. Active and inactive are the calls of the source. Calls follow the shape of the dose curve; as a rule, active = well fitted inhibition curve with a large enough effect; inconclusive = small, poorly fitted or top-dose-only effect; inactive = flat fitted curve, though single readings scatter. Numbered stars: 1 amine (or outer) side, 2 acyl side, 3 side chain; on linkers, the order of the positions; unused ones are H or OH. Bridge positions count the residues as written; N and C are the ends. Square brackets hold non-standard residues; d marks the D form. Peptide text beside a SMILES is read from it. I, II: the chains in the order shown. Actinocin(9to1) = Cc1c2oc3c(C)ccc(C(=O)[*:1])c3nc-2c(C(=O)[*:2])c(N)c1=O; NMeV = CN[C@H](C(=O)O)C(C)C; Sar = CNCC(=O)O

How the values were obtained:
Experiment in all cases: qHTS profiling for inhibitors of Plasmodium falciparum proliferation (AID 504749); also: nearly all actives have a fitted effect of over 60% in size
Settings in all cases: P. falciparum in erythrocytes, SYBR Green DNA, 72 h; series mostly up to 28.7 µM
[1] = test system: CP262
How it was run: (§1)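 Parasite proliferation within erythrocytes, 72 h exposure. Endpoint: SYBR Green I fluorescence after overnight lysis at room temperature. Controls: 0.29 uM artemisinin, DMSO.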

[2] = test system: CP266
How it was run: as §1

[3] = test system: CP268
How it was run: as §1

[4] = test system: CP286
How it was run: as §1

[5] = test system: CP297
How it was run: as §1

[6] = test system: CP305
How it was run: as §1

[7] = test system: CP315
How it was run: as §1

[8] = test system: DFO2036
How it was run: as §1

[9] = test system: DIV30
How it was run: as §1

[10] = test system: ECU
How it was run: as §1

[11] = test system: FAB9
How it was run: as §1

[12] = test system: CP269
How it was run: as §1

[13] = test system: CP291
How it was run: as §1

[14] = test system: CP325
How it was run: as §1

[15] = test system: CP329
How it was run: as §1

[16] = test system: CP335
How it was run: as §1

[17] = test system: DIV14
How it was run: as §1

[18] = test system: DIV17
How it was run: as §1

[19] = test system: Dd2
How it was run: as §1

[20] = test system: CP265
How it was run: as §1
Potency is read from the fitted curve at half-maximal effect.

Compound | Potency [1] | Potency [2] | Potency [3] | Potency [4] | Potency [5] | Potency [6] | Potency [7] | Potency [8] | Potency [9] | Potency [10] | Potency [11] | Potency [12] | Potency [13] | Potency [14] | Potency [15] | Potency [16] | Potency [17] | Potency [18] | Potency [19] | Potency [20]
CN1CCN(C(c2ccccc2)c2ccccc2)CC1 | inactive | inactive | inactive | inactive | inactive | inactive | inactive | inactive | inactive | inactive | inactive | – | – | – | – | – | – | – | – | –
O=C(Nc1ccc(Oc2ccc(Cl)cc2)c(Cl)c1)c1cc(I)cc(I)c1O | inactive | inactive | inactive | inactive | inactive | inactive | inactive | inactive | inactive | – | inactive | inactive | inactive | inactive | inactive | inactive | inactive | inactive | inactive | –
CCCCN1CCCC1C(=O)Nc1c(C)cc(C)cc1C (stereo not drawn) | inactive | – | inactive | inactive | – | inactive | inactive | inactive | inactive | inactive | inactive | inactive | inactive | inactive | inactive | – | inactive | inactive | – | inactive
CC(C)N=C(N)/N=C(\N)Nc1ccc(Cl)cc1 | 2280 nM (active) | inactive | inactive | – | – | – | – | – | – | – | – | – | – | – | – | – | inactive | – | 3550 nM (active) | –
CN(C)CC/C=C1\c2ccccc2Sc2ccc(Cl)cc21 | inactive | inactive | inactive | 11200 nM (active) | inactive | inactive | inactive | – | – | – | 8910 nM (active) | – | – | – | inactive | – | 7570 nM (active) | 3380 nM (active) | 8910 nM (active) | –
Cc1c2oc3c(C)ccc(C(=O)N[C@@H]4C(=O)N[C@H](C(C)C)C(=O)N5CCC[C@H]5C(=O)N(C)CC(=O)N(C)[C@@H](C(C)C)C(=O)O[C@@H]4C)c3nc-2c(C(=O)N[C@@H]2C(=O)N[C@H](C(C)C)C(=O)N3CCC[C@H]3C(=O)N(C)CC(=O)N(C)[C@@H](C(C)C)C(=O)O[C@@H]2C)c(N)c1=O (I: T[dV]P[Sar][NMeV] / II: T[dV]P[Sar][NMeV]; ester I:1-I:C, II:1-II:C; linker I:N-II:N via Actinocin(9to1)) | 3.4 nM (active) | 8.5 nM (active) | 6.7 nM (active) | 3.5 nM (active) | 6 nM (active) | 5.4 nM (active) | 7.6 nM (active) | 3.2 nM (active) | 7.6 nM (active) | 3.2 nM (active) | 11.2 nM (active) | 6 nM (active) | 5.4 nM (active) | 5.4 nM (active) | 6 nM (active) | 1.9 nM (active) | 3.8 nM (active) | 5.4 nM (active) | 4.5 nM (active) | –
CCCCCCc1ccc(O)cc1O | inactive | – | inactive | inactive | inactive | inactive | inactive | inactive | inactive | inactive | inactive | inactive | inactive | inactive | inactive | inactive | inactive | inactive | inactive | inactive
CCOC(=O)COc1ccc2c(C)c(CCN(CC)CC)c(=O)oc2c1Cl | inactive | inactive | inactive | inactive | inactive | inactive | inactive | inactive | inactive | – | inactive | inactive | inactive | inactive | inactive | inactive | inactive | inactive | inactive | –
